Assay outcomes as filed in PubChem BioAssay.
Rows were chosen to be rich in hits. Some 3% of all compounds tested hit in one or more screens of this group.
TR SRC2 fluor cs: Texas Red fluorescence interference in TRb-SRC2 counter-screen | TRb/SRC2 Texas Red total fluorescence interference | 280,000 compounds, 0.29% hits | Potency, µM (doses to about 106 µM), for inactives: at the top dose fluorescence change, negative = quenching; active = well fitted curve in either direction with a large enough effect; inconclusive = small, poorly fitted or top-dose-only effect
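Flags fluorescent or light-absorbing compounds by total fluorescence, S + 2P, at 555 nm excitation and 632 nm emission. Mixture: 20 nM Texas Red SRC2 peptide, 0.6 uM human TRb LBD, 1 uM T3, 5% DMSO; compound exposure 5 h at ambient temperature.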
Tau FP inhib: inhibitors of human tau fibril formation; P10636; K18 P301L tau heparin fibrillization, Alexa594 FP, 6 h; Potency, µM (doses to about 57.7 µM), inactives show at the top dose activity, negative = inhibition, actives largely listed as inhibitors; 280,000 compounds, 0.39% hits; also: nearly all actives have a fitted effect of over 55% in size
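Quantitative HTS format: compounds meet 15 uM recombinant K18 P301L tau and Alexa 594-tau tracer in 100 mM sodium acetate pH 7; 20 uM heparin triggers fibrillization at 37 C over 6 hr; FP gives the signal.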
Tau fibril ThT: blocks human tau fibril formation measured by thioflavin T | P10636 | recombinant tau K18 P301L, heparin-induced fibrillization, ThT fluorescence | Potency, µM (titrated, usually from 57.4 µM), without a hit: at the highest dose activity, negative = inhibition, most hits filed as inhibitors | 270,000 compounds, 2.1% hits | AID 1460; also: nearly all actives have a fitted effect of over 55% in size
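Recombinant human tau K18 fragment […] carrying P301L, 15 uM unlabeled plus 0.24 uM Alexa 594-labeled, was fibrillized with 20 uM heparin in 100 mM sodium acetate pH 7 for 6 hr at 37 C; 30 uM ThT fluorescence read after 1 hr.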
Tau fluor counter: counter-screen for tau fibril formation inhibitors; Potency, µM (series often up to 57.7 µM), without a hit: at the top dose activity change, negative = decrease; 280,000 compounds, 0.93% hits; tau K18 P301L (four-repeat tau fragment) Alexa594 fluorescence, heparin fibrillization; also: nearly all actives have a fitted effect of over 55% in size
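Human K18 P301L tau (15 uM unlabeled plus 0.24 uM Alexa 594-labeled, final) in 100 mM sodium acetate pH 7 was mixed with compound and 20 uM heparin and incubated 6 hr at 37 C.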
TRb-SRC2 inh: disrupts binding of human TR beta to SRC2. TRbeta-SRC2 peptide binding, fluorescence polarization; receptor liganded with 1 µM T3. Potency, µM (doses to about 106 µM), without a hit: at the top dose activity change, negative = inhibition, most hits filed as inhibitors. 280,000 compounds, 0.065% hits. AID 1469;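 also: plate controls were bound peptide for no effect and peptide without receptor for full effect; nearly all actives have a fitted effect of over 50% in size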
Target sequence (P10828 whole entry, looked up): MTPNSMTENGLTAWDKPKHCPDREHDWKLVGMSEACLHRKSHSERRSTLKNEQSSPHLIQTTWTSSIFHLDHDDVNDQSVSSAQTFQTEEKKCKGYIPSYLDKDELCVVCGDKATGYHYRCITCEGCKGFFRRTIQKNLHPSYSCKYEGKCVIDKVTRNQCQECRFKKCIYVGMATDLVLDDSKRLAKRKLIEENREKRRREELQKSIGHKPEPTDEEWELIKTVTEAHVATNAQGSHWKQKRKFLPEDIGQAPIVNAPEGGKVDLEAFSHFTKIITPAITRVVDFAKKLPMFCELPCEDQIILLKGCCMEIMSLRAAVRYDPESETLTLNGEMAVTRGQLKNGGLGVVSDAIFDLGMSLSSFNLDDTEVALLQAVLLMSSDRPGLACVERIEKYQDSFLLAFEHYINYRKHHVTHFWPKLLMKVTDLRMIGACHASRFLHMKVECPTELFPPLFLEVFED
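Assay buffer: 20 mM Tris-HCl, 100 mM NaCl, 10% glycerol, 1 mM EDTA, 0.01% NP-40, 1 mM DTT, 1 uM T3, 5% DMSO; TRb LBD 0.6 uM, Texas Red SRC2 20 nM; FP after 5 hr.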
* hit, by the source's call; ? = inconclusive; / = no result shown; [ ] = remark or other dose. Unless noted, calls follow the shape of the dose curve; as a rule, active = well fitted curve in the direction sought with a large enough effect; inconclusive = small, poorly fitted or top-dose-only effect, or another doubt; inactive = no such curve, though single readings can be large; an effect the other way counts as inactive or inconclusive. Unless noted, % is scaled to controls: 0 for no effect and ±100 for the full control effect; potency is read from the fitted curve at half-maximal effect.

SMILES | TR SRC2 fluor cs | Tau FP inhib | Tau fibril ThT | Tau fluor counter | TRb-SRC2 inh
COc1cc(/C=C(\C#N)c2nc3ccccc3[nH]2)cc(Br)c1OCc1ccccc1 | -5.6% | ? | ? | 12.6µM*[quencher] | -22.8%
COc1ccc(OC)c(NC(=O)c2cnn(-c3ccc(C)cc3)c2C2CCNCC2)c1 | -41.9% | -5.4% | ? | -13.2% | 0.4%
O=C1NN(c2ccccc2)C(=O)/C1=C\c1coc2ccc(O)cc2c1=O | -5.4% | -13.1% | 14.1µM* | ? | 11.0%
Cc1ccc(C(=O)Nn2c(O)c(C=C3N=c4ccccc4=N3)sc2=S)cc1 | -3.5% | -13.9% | ? | ? | -7.7%
CC(C)C[C@H](NC(=O)c1[nH]cnc1C(=O)Nc1ccc(CNC(=O)OC(C)(C)C)cc1)C(=O)OC(C)(C)C | -0.4% | ? | 3.8% | ? | -0.7%
O=C(NCCn1cc(SCc2ccc(F)cc2)c2ccccc21)c1cccs1 | -20.0% | -4.9% | ? | 7.94µM*[quencher] | 4.9%
CCOC(=O)c1c(C)[nH]c(C=Nc2ccc(OC)cc2)c1O | -2.2% | 8.2% | ? | -25.4% | -9.3%
CS(=O)(=O)c1ccc2c(c1)sc1nc(=O)c(/C=C3/C=CC(=O)C(O)=C3)c(N)n12 | -22.1% | -2.0% | 3.98µM* | ? | -0.2%
Cc1ccc(NC2=C(Cl)C(=O)c3ccccc3C2=O)cc1 | -0.5% | ? | 2.24µM* | ? | -0.7%
S=C(c1ccc(-c2ccc(Cl)c(Cl)c2)o1)N1CCOCC1 | -1.7% | -2.6% | 10µM* | -25.0% | 0.2%
Cc1cc2c(cc3c(SCc4ccccc4Cl)nnc(C)n32)o1 | -1.9% | ? | ? | -17.4% | -0.5%
COc1cc(OC)c(NC(=O)N2CCc3cc(OC)c(OC)cc3C2CC(=O)O)cc1Cl (stereo not given) | -1.5% | 4.6% | -1.0% | 3.5% | -3.2%
CC(=O)c1ccc(NC2=C(N3CCOCC3)C(=O)c3ccccc3C2=O)cc1 | 0.8% | -9.0% | ? | ? | -0.1%
O=C(OCC1OC(OC(=O)c2cc(O)c(O)c(OC(=O)c3cc(O)c(O)c(O)c3)c2)[C@@H](OC(=O)c2cc(O)c(O)c(OC(=O)c3cc(O)c(O)c(O)c3)c2)C(OC(=O)c2cc(O)c(O)c(OC(=O)c3cc(O)c(O)c(O)c3)c2)C1OC(=O)c1cc(O)c(O)c(OC(=O)c2cc(O)c(O)c(O)c2)c1)c1cc(O)c(O)c(OC(=O)c2cc(O)c(O)c(O)c2)c1 (stereo not given in full) | 15.8µM*[quencher] | ? | 1.26µM* | 0.501µM*[quencher] | ?
CCOc1ccc(NC(=O)CSc2nnc3scc(-c4ccccc4)n23)cc1 | -4.4% | 13.0% | ? | -28.6% | 0.5%
COc1cccc(-c2[nH]c3c(c2-c2c(-n4cccc4)n(C)c(=O)[nH]c2=O)c(=O)[nH]c(=O)n3C)c1 | 2.3% | -2.2% | -1.4% | -4.1% | 2.2%
COC(=O)c1c(C)sc(-c2c(-c3ccc4c(c3)OCCO4)[nH]c3c2c(=O)n(C)c(=O)n3C)c1O | -6.3% | ? | -0.2% | ? | 3.8%
Cc1cc(NC(=O)Cn2c(=O)nc(-c3ccccc3F)c3cc(Cl)ccc32)ccc1Br | 0.0355µM*[quencher] | -16.2% | 7.1% | ? | -26.4%[53 µM]
COc1ccc(Nc2nc(C)c(-c3ccccc3)s2)cc1 | -1.2% | 7.3% | 5.62µM* | 8.91µM*[quencher] | -1.8%
CN1C(=O)CSc2ccc(NC(=O)Nc3ccccn3)cc21 | -2.9% | 13.0% | ? | ? | -5.9%
Cc1ccc2c(Br)cc(Br)c(O)c2n1 | -1.5% | / | / | / | 5.8%
CC(=O)Nc1ccc(NC(=O)c2cnn(-c3ccccc3)c2C2CCN(C(=O)OC(C)(C)C)CC2)cc1 | 0.4% | -7.0% | ? | ? | 9.8%
COc1ccc2nc(Nc3ccc4c(c3)OCO4)sc2c1 | -7.2% | 1.3% | ? | ? | -8.9%
CCCC(=O)NC(NC(=S)Nc1ccc(N=Nc2ccccc2)cc1)C(Cl)(Cl)Cl (stereo not given) | 6.1% | ? | 14.1µM* | ? | 1.5%
Cc1cc(Br)ccc1-n1[nH]c(C)c(C=Nc2cccc3nsnc23)c1=O | -4.5% | ? | 14.1µM* | ? | ?
COc1cccc(NC(=O)Nc2cccs2)c1 | -0.2% | 13.6% | ? | ? | -10.4%
C[Si]1(C)N[Si](C)(C)N[Si](C)(C)N1 | -3.2%[201 µM] | / | / | / | 10.7%[201 µM]
COc1ccc(-c2cc(C(F)(F)F)c3c(=O)n(-c4ccccc4)[nH]c3n2)cc1 | -5.3% | 8.4% | 8.91µM* | ? | -1.5%
O=C(/C=C/c1ccc(-c2ccccc2[N+](=O)[O-])o1)c1ccco1 | -4.8% | 8.9% | 17.8µM* | ? | -8.7%
CCCNC(=S)Nc1cccc(C(F)(F)F)c1 | -3.0% | 4.6% | -7.6% | -10.0% | -3.6%
